# Measurements published in PubChem BioAssay (NCATS).
# Where “and” joins values, the source holds several entries; their conditions need not be identical. Equal entries are not always repeated. Inconclusive results are not listed. A call without a number means that no potency is given here. The source holds several records for some structures; these can differ, active in one and inactive in another. Calls of active or inactive are those of the source. Unless noted, calls follow the shape of the dose curve; as a rule, active = well fitted curve in the direction sought with a large enough effect; inconclusive = small, poorly fitted or top-dose-only effect, or another doubt; inactive = no such curve, though single readings can be large; an effect the other way counts as inactive or inconclusive.
# Tests used:
# [1] = P-glycoprotein substrates identified in KB-3-1 adenocarcinoma cell line, qHTS therapeutic library screen (AID 1346986); settings: KB-3-1 parental cells viability, CellTiter-Glo, 72 h; at 44.5 µM (top of the series); also: nearly all actives have a fitted effect of over 60% in size
# Summary of the method: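 Viability read by CellTiter-Glo after 72 h compound exposure in dose-response of KB-3-1 and KB-8-5-11 (P-gp-high) cells. Hits needed AC50 < 10 uM, >50% maximum response and curve class -1.1 to -2.4. Cherry-picks retested ± tariquidar, including pcDNA/MDR-19 HEK-293 pair.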
# [2] = P-glycoprotein substrates identified in KB-8-5-11 adenocarcinoma cell line, qHTS therapeutic library screen (AID 1346987); also: nearly all actives have a fitted effect of over 65% in size; also: potency is read from the fitted curve at half-maximal effect
# Summary of the method: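 Compounds are pinned in dose-response onto KB-8-5-11 cells (500 cells/well, colchicine-free medium) and left 72 h at 37 degree C. CellTiter-Glo luminescence then yields AC50 values.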
# [3] = Natriuretic polypeptide receptor (hNpr1) antagonism - Pilot counterscreen GloSensor control cell line (AID 1347045; calls by dose curve)
# Summary of the method: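 Control counterscreen: luciferase cGMP-biosensor HEK293 cells (no Npr1) received compound for 30 min at room temperature after GloSensor substrate loading. Luminescence was measured before and 20 min after soluble guanylyl cyclase activation by 50 uM nitroprusside.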
# [4] = target: Atrial natriuretic peptide receptor 2 (Homo sapiens) (UniProt P20594); test: Natriuretic polypeptide receptor (hNpr2) antagonism - Pilot subtype selectivity assay (AID 1347050; calls by dose curve)
# Sequence of Atrial natriuretic peptide receptor 2 (Homo sapiens) (P20594 whole entry, looked up): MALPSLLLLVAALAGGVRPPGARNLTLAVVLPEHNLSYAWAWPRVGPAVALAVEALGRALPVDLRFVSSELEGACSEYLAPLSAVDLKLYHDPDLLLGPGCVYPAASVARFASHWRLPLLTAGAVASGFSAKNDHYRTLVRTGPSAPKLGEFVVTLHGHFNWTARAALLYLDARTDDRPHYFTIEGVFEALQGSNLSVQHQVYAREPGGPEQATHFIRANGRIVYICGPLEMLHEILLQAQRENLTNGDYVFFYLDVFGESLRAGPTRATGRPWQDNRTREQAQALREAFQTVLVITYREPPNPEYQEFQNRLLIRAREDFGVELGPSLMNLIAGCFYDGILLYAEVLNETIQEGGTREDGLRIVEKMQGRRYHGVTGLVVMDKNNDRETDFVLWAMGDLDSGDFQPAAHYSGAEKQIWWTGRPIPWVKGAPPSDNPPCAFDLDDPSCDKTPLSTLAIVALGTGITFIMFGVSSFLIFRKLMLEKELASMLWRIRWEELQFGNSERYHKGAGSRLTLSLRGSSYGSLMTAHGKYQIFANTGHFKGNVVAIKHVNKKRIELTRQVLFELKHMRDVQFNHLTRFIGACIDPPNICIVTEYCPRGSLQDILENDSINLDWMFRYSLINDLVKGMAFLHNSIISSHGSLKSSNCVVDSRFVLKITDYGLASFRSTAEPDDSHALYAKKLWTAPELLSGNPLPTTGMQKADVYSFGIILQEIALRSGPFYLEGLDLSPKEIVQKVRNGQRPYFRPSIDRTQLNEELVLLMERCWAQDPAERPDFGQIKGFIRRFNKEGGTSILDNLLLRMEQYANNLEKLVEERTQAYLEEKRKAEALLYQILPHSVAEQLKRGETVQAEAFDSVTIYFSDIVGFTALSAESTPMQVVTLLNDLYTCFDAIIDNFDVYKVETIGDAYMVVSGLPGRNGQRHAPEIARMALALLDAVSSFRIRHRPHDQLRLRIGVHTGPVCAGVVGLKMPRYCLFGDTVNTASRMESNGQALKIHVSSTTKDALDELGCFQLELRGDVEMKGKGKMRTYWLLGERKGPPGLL
# Summary of the method: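 Antagonist mode: compounds (LOPAC1280, seven 1:5 dilutions) added 30 min before 1 nM hNppC stimulation of hNpr2-HEK293 cGMP-sensor cells; luminescence read before and 20 min after agonist at ambient temperature.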
# [5] = NS1 protein of Zika virus - qHTS assay to identify small molecule inhibitors in human HEK 293 cells (AID 1347053); also: nearly all actives have a fitted effect of over 55% in size; also: potency is read from the fitted curve at half-maximal effect
# Summary of the method: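 TR-FRET signal from two anti-ZIKV NS1 antibodies quantified NS1 in HEK 293 cells 24 h after MR766 infection at MOI = 0.5; compounds were added 1 h before virus. Uninfected cells and infected cells defined the NS1 normalization range.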
# [6] = target: T1, Tyrosine-protein phosphatase non-receptor type substrate 1 (Homo sapiens) + Leukocyte surface antigen CD47 (Homo sapiens) (UniProt P78324+Q08722); test: CD47-SIRPalpha protein protein interaction - LANCE assay qHTS validation (AID 1347057; active = well fitted curve in the direction sought with a large enough effect in the signal ratio, with a control signal flat, not every such curve was filed as active; the % refers to the signal ratio)
# T1 sequence (P78324 whole entry, looked up, the tested form may be a part): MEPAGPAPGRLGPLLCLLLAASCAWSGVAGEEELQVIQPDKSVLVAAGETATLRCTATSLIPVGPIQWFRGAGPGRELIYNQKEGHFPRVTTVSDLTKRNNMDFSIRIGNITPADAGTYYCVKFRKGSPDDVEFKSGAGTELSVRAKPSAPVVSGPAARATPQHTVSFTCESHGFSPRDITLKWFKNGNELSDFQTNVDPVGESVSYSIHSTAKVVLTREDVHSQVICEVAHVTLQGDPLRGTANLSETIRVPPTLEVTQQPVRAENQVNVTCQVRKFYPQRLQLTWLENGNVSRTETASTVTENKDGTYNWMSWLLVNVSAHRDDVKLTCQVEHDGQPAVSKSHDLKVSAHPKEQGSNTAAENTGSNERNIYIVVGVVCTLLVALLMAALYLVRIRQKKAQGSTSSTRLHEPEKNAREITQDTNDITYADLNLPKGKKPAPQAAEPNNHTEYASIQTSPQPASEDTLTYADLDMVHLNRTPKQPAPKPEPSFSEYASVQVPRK
# T1 sequence (Q08722 whole entry, looked up, the tested form may be a part): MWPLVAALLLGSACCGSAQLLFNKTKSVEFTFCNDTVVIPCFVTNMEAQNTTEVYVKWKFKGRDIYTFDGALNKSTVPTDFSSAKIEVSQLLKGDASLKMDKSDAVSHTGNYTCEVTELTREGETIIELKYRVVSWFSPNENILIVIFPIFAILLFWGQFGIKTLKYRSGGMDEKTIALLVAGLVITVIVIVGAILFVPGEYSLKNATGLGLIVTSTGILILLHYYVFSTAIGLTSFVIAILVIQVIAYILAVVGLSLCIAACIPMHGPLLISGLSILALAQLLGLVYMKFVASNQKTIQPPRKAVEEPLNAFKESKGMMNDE
# Summary of the method: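 Inhibition of soluble CD47/SIRPalpha ectodomain association by titrated compounds, measured as 665/615 nm time-resolved FRET ratio after sequential 30 min room-temperature incubations.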
# [7] = target: T1, Tyrosine-protein phosphatase non-receptor type substrate 1 (Homo sapiens) + Leukocyte surface antigen CD47 (Homo sapiens); test: CD47-SIRPalpha protein protein interaction - HTRF assay qHTS validation (AID 1347058; active = well fitted curve in the direction sought with a large enough effect in the signal ratio, not every such curve was filed as active; the % refers to the signal ratio)
# Summary of the method: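 Soluble extracellular domains (6His-CD47, Avi-tag-biotinylated SIRPalpha) in PBS pH 7.4 with 0.05% IGEPAL CA-630. Compounds were preincubated 30 min at RT with CD47 and anti-His-Eu, then SIRPalpha and SAV-XL665 were added. TR-FRET 665/615 ratio.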
# [8] = target: Parathyroid hormone/parathyroid hormone-related peptide receptor (Homo sapiens) (UniProt Q03431); test: qHTS for PTHR1 Agonists: Optimization Screen against the NCGC LOPAC library (AID 1347079);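 also: GloSensor cAMP luminescence in HEK-293 GP2 cells expressing human PTHR1 with IBMX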
# Sequence of Parathyroid hormone/parathyroid hormone-related peptide receptor (Homo sapiens) (Q03431 whole entry, looked up): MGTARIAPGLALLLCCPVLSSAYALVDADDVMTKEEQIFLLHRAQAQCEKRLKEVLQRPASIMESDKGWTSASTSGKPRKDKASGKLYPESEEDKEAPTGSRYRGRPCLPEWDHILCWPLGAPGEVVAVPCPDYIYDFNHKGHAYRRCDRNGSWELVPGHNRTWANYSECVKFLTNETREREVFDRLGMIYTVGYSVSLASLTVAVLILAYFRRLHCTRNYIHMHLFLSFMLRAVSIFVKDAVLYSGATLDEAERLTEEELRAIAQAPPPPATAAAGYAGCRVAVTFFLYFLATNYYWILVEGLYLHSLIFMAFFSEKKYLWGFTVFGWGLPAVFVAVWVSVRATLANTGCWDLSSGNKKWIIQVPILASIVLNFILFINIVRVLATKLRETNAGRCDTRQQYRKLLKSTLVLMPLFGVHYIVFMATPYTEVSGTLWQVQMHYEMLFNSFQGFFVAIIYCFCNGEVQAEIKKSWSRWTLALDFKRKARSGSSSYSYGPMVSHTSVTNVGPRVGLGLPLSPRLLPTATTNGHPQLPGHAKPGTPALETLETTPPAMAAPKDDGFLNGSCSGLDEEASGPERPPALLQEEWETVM
# Summary of the method: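 HEK-293 GP2 cells, PTHR1 + GloSensor cAMP; 3000 cells/well, o/n. Luciferin + IBMX 0.5mM each (stock), 1 hr 37C. Cpd titration, 1 hr 37C. Lum after 15 min RT. Ctrl M-PTH(1-15) top 10uM.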
# [9] = qHTS of pediatric cancer cell lines to identify multiple opportunities for drug repurposing: Primary screen for TC32 cells (AID 1347089); also: nearly all actives have a fitted effect of over 60% in size; also: potency is read from the fitted curve at half-maximal effect
# Summary of the method: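 A viability screen of TC32 cells was run over 48 h, with primary MIPE doses spanning 0.78 nM–46 µM and NPC doses 0.59 nM–46 µM. ATP luminescence (CellTiter-Glo) served as the read-out.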
# [10] = qHTS of pediatric cancer cell lines to identify multiple opportunities for drug repurposing: Primary screen for DAOY cells (AID 1347090); also: nearly all actives have a fitted effect of over 55% in size; also: potency is read from the fitted curve at half-maximal effect
# Summary of the method: (§1)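 Cell viability, CellTiter-Glo luminescence; 500-1,000 cells/well, 8- or 11-point titration, 48 h compound exposure at 37 degrees C, 5% CO2. Controls: DMSO neutral, bortezomib 2.3 µM final as positive.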
# [11] = qHTS of pediatric cancer cell lines to identify multiple opportunities for drug repurposing: Primary screen for A673 cells (AID 1347092); also: nearly all actives have a fitted effect of over 45% in size; also: potency is read from the fitted curve at half-maximal effect
# Summary of the method: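 Titration-based qHTS on A673 cells: MIPE compounds spanned 11 points (0.78 nM to 46 µM final), NPC compounds 8 points (0.59 nM to 46 µM final). Viability after 48 h was measured by ATP luminescence.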
# [12] = qHTS of pediatric cancer cell lines to identify multiple opportunities for drug repurposing: Primary screen for BT-37 cells (AID 1347094); also: potency is read from the fitted curve at half-maximal effect
# Summary of the method: (§2)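 CRCs from 8- or 11-point titrations (lowest final 0.59 nM NPC, 0.78 nM MIPE). Cell viability: CellTiter-Glo after 48 h incubation, 15 min room-temperature development, luminescence imaging.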
# [13] = qHTS of pediatric cancer cell lines to identify multiple opportunities for drug repurposing: Primary screen for NB-EBc1 cells (AID 1347095); also: potency is read from the fitted curve at half-maximal effect
# Summary of the method: as §2
# [14] = qHTS of pediatric cancer cell lines to identify multiple opportunities for drug repurposing: Primary screen for U-2 OS cells (AID 1347096); also: nearly all actives have a fitted effect of over 50% in size; also: potency is read from the fitted curve at half-maximal effect
# Summary of the method: (§3)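 Cells (500-1,000/well) rested 5 h, then received compounds for 48 h; metabolically active cells were measured by CellTiter-Glo luminescence. Final concentrations spanned up to 46 µM (MIPE, 11-point) or 0.59 nM-46 µM (NPC, 8-point) in primary screens, 11-point in follow-ups.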
# [15] = qHTS of pediatric cancer cell lines to identify multiple opportunities for drug repurposing: Primary screen for Saos-2 cells (AID 1347097); also: nearly all actives have a fitted effect of over 40% in size; also: potency is read from the fitted curve at half-maximal effect
# Summary of the method: as §2
# [16] = qHTS of pediatric cancer cell lines to identify multiple opportunities for drug repurposing: Primary screen for SK-N-SH cells (AID 1347098); also: nearly all actives have a fitted effect of over 65% in size; also: potency is read from the fitted curve at half-maximal effect
# Summary of the method: as §3
# [17] = qHTS of pediatric cancer cell lines to identify multiple opportunities for drug repurposing: Primary screen for SJ-GBM2 cells (AID 1347091); also: potency is read from the fitted curve at half-maximal effect
# Summary of the method: as §1
# [18] = qHTS of pediatric cancer cell lines to identify multiple opportunities for drug repurposing: Primary screen for SK-N-MC cells (AID 1347093); also: potency is read from the fitted curve at half-maximal effect
# Summary of the method: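 Metabolically active cells were quantified by ATP-dependent luminescence (CellTiter-Glo, 15 min at room temperature) following 48 h treatment. Cells had been plated at 500-1,000 per well and settled for 5 h beforehand.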
# [19] = Identifying Small Molecule Inhibitors of Pancreatic Cancer Stem Cells (A278, Adherent) (AID 1259361); also: nearly all actives have a fitted effect of over 35% in size
# Summary of the method: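 Pre-formed 14-day tumor spheroids or adherent cells dosed and incubated 48 h, 37C, 5% CO2. Viability assessed by CellTiter-Glo.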
# [20] = Identifying Small Molecule Inhibitors of Pancreatic Cancer Stem Cells (Panc1, Adherent) (AID 1259362); settings: viability; also: potency is read from the fitted curve at half-maximal effect
# Summary of the method: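 Cytotoxicity read by CellTiter-Glo luminescence after 48 h compound exposure at 37C; percent activity scaled between DMSO-treated cells and cell-free wells. Spheroid formats used cells pre-formed 14 days in stem cell media on hydrogel.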
SMILES,outcome [1],Potency [2],Potency [3],Potency [4],Potency [5],outcome [6],outcome [7],outcome [8],Potency [9],Potency [10],Potency [11],Potency [12],Potency [13],Potency [14],Potency [15],Potency [16],Potency [17],Potency [18],IC50 (viability decrease) [19],Potency [20]
NC(=O)c1cccc(N)c1,inactive,inactive,inactive,inactive,inactive,inactive,inactive,inactive,inactive,inactive,inactive,inactive,inactive,inactive,inactive,inactive,,,,
CC(C)OC(=O)OCOP(=O)(CO[C@H](C)Cn1cnc2c(N)ncnc21)OCOC(=O)OC(C)C,inactive,inactive,,,inactive,,,,inactive,inactive,inactive,inactive,inactive,inactive,inactive,,inactive,11.8 µM (active) and 15 µM (active),,
O=C(O)CSCC(=O)NC1CCSC1=O (configuration not stated),inactive,inactive,,,inactive,,,,inactive,inactive,inactive,inactive,inactive,inactive,inactive,inactive,inactive,inactive,,
NS(=O)(=O)c1cc2c(cc1Cl)NC(C(Cl)Cl)NS2(=O)=O (configuration not stated),inactive,inactive,,,inactive,,,,inactive,inactive,,inactive,inactive,inactive,inactive,inactive,inactive,inactive,,
COC(c1ccccc1)(c1ccccc1)[C@H](Oc1nc(C)cc(C)n1)C(=O)O,inactive,inactive,,,inactive,,,,inactive,inactive,inactive,inactive,inactive,inactive,inactive,inactive,inactive,inactive,,
Nc1nc(F)nc2c1ncn2[C@@H]1O[C@H](CO)[C@@H](O)[C@@H]1O,inactive,inactive and 662 nM (active),,,inactive and 2.09 µM (active),,,,18.7 µM (active) and 2.62 µM (active),1.48 µM (active),0.743 µM (active),863 nM (active),841 nM (active) and 1.05 µM (active),,150 nM (active) and 935 nM (active),,,33.5 nM (active) and 332 nM (active),,
Cn1c(=O)c2c(ncn2CC(O)CO)n(C)c1=O (configuration not stated),inactive,inactive,,,inactive,,,,inactive,inactive,inactive,inactive,inactive,inactive,inactive,inactive,,inactive,,
CC1=NN(c2ccccc2)C(=O)C1,inactive,inactive,,,inactive,,,,inactive,inactive,inactive,inactive,inactive,inactive,inactive,inactive,,inactive,,
CC1=C(C(=O)O)N2C(=O)[C@@H](NC(=O)C(N)c3ccccc3)[C@H]2SC1 (some centres not stated),inactive,inactive,inactive,inactive,inactive,inactive,,inactive,,inactive,,inactive,inactive,inactive,inactive,inactive,,,,
CC(C)C[C@H](NC(=O)[C@H](CCc1ccccc1)NC(=O)CN1CCOCC1)C(=O)N[C@@H](Cc1ccccc1)C(=O)N[C@@H](CC(C)C)C(=O)[C@@]1(C)CO1,,9.2 µM (active),,,0.118 µM (active),,,,23.6 nM (active) and 147 nM (active),53.1 nM (active) and 93.5 nM (active),,174 nM (active) and 306 nM (active),53.1 nM (active) and 29.6 nM (active),1.06 µM (active) and 1.48 µM (active),42.2 nM (active) and 93.5 nM (active),,66.8 nM (active) and 29.6 nM (active),6 nM (active) and 5.9 nM (active),0.0023 µM (active),0.0264 µM (active)
Cc1cc(NS(=O)(=O)c2ccc(N)cc2)no1,inactive,inactive,,,inactive,,,,inactive,inactive,inactive,inactive,inactive,inactive,inactive,,inactive,,,
CCN1CCCC1CNC(=O)c1cc(S(N)(=O)=O)ccc1OC (configuration not stated),inactive,inactive,inactive,inactive,inactive,inactive,inactive,inactive,inactive,inactive,inactive,inactive,inactive,inactive,inactive,inactive,,inactive,,
CNC(=O)c1cc(Oc2ccc(NC(=O)Nc3ccc(Cl)c(C(F)(F)F)c3)cc2)ccn1,,11.8 µM (active) and 8.2 µM (active) and 6.51 µM (active),,,inactive,,,,inactive,11.8 µM (active),,21700 nM (active),5.26 µM (active),18.7 µM (active),18.7 µM (active),19.2 µM (active) and 15.4 µM (active),8.33 µM (active),3.32 µM (active),18.7 µM (active),
CC(C)OC(=O)C(C(=O)OC(C)C)=C1SC=CS1,inactive,inactive,,,inactive,,,,inactive,inactive,inactive,inactive,inactive,inactive,inactive,inactive,,inactive,,
